The source of these data is a collection of fitness landscapes (doi:10.1126/science.1257360).

In all, about 140,000 sequences were measured (“enrichment ratio after two sorts for PhoP signalling”: median about 0, highest 2% from about 11 on). The entries come from a sample that favours the highest values as a whole.

The chains are these.
B1: PhoQ; a variant is named by its letters at X, in order, P23837 (parent)
chain: MKKLLRLFFPLSLRVRFLLATAAVVLVLSLAYGMVALIGYSVSFDKTTFRLLRGESNLFYTLAKWENNKLHVELPENIDKQSPTMTLIYDENGQLLWAQRDVPWLMKMIQPDWLKSNGFHEIEADVNDTSLLLSGDHSIQQQLQEVREDDDDAEMTHSVAVNVYPATSRMPKLTIVVVDTIPVELKSSYMVWSWFIYVLSANLLLVIPLLWVAAWWSLRPIEALAKEVRELEEHNRELLNPATTRELTSLVRNLNRLLKSERERYDKYRTTLTDLTHSLKTPLXXLQXXLRSLRSEKMSVSDAEPVMLEQISRISQQIGYYLHRASMRGGTLLSRELHPVAPLLDNLTSALNKVYQRKGVNISLDISPEISFVGEQNDFVEVMGNVLDNACKYCLEFVEISARQTDEHLYIVVEDDGPGIPLSKREVIFDRGQRVDTLRPGQGVGLAVAREITEQYEGKIVAGESMLGGARMEVIFGRQHSAPKDE

In the assay the parent is B1. In words: enrichment ratio after two sorts for PhoP signalling (ratio (wild type AVST 3.29)); higher = more functional. To be noted: with PhoP (E. coli).
In the case of FYWP, the enrichment ratio is at most 0.25. To RAPP belongs at most 0.25; to TIYT, 2.66. To HIYY belongs at most 0.25; to IYRV, at most 0.25; to SKMA, 3.27. For WRFK, the enrichment ratio is at most 0.25. DFPC: the enrichment ratio is at most 0.25.

For the variant YMWR, the enrichment ratio was at most 0.25.

As to TPAI, the enrichment ratio is at most 0.25. On to MTAI, for which the enrichment ratio was 17.8.

In the case of QAAI, the enrichment ratio was 12.7.

Take QPAI: the enrichment ratio is at most 0.25. To YTAI belongs at most 0.25; to MKAI, at most 0.25; to GKTK, at most 0.25. For YGMR, the enrichment ratio is at most 0.25.

For ACFV, the enrichment ratio is at most 0.25. To HMGM belongs at most 0.25; to YCWM, at most 0.25; to HMTM, 11.7. As for KCLM, the enrichment ratio is at most 0.25. To HMPM belongs at most 0.25. Consider ISLM, for which the enrichment ratio turned out to be 12.9. To YYLM belongs at most 0.25; to YCLM, 14.9. For the variant IALM, the enrichment ratio was determined as 6.67. For FVLM, the enrichment ratio stood at 8.14. To ISWM belongs at most 0.25.

Take FCLM: the enrichment ratio worked out at 12.7. To QYLA belongs at most 0.25. To RGIA belongs at most 0.25. To WTPQ belongs at most 0.25; to MDVM, 8.67. Turning to PTAN, the enrichment ratio is at most 0.25. To QCEP belongs at most 0.25. To CALR belongs at most 0.25; to WMFY, at most 0.25. As for IQQW, the enrichment ratio is at most 0.25. Take VWEW: the enrichment ratio is at most 0.25. As to HMQF, the enrichment ratio was at most 0.25. Consider YSKM, for which the enrichment ratio was at most 0.25.

For the variant WFWG, the enrichment ratio was at most 0.25. Consider GVAV, for which the enrichment ratio is at most 0.25. As to FSLM, the enrichment ratio turned out to be 19.2. To NSLM belongs 7.81; to SYLM, at most 0.25; to HSLM, 22.1.

Regarding FFLM, the enrichment ratio is at most 0.25.

As for SSLM, the enrichment ratio was 17.1. For HSLA, the enrichment ratio was at most 0.25. KSLM: the enrichment ratio was at most 0.25. For FQLM, the enrichment ratio stood at 1.74.

With HSFM, the enrichment ratio was at most 0.25. Consider TSLM, for which the enrichment ratio amounted to 16.7. To QNNM belongs at most 0.25; to YPIG, at most 0.25; to PMYL, at most 0.25. Take WVSG: the enrichment ratio is at most 0.25. To GGKL belongs at most 0.25; to LPCH, at most 0.25; to RYCQ, at most 0.25. Take HSWM: the enrichment ratio is at most 0.25.

Regarding HSTM, the enrichment ratio came to 13.1.

Turning to FAPM, the enrichment ratio stood at 0.451. To MALM belongs 9.02. To HSCK belongs at most 0.25. To FALM belongs 17; to AEWY, 6.65.

Turning to FPSQ, the enrichment ratio was at most 0.25. On to YFHS, for which the enrichment ratio was at most 0.25. Consider HESK, for which the enrichment ratio was at most 0.25. Consider NHDI, for which the enrichment ratio is at most 0.25. Turning to QHDK, the enrichment ratio is at most 0.25. With QHDI, the enrichment ratio is 19.6.

For QHDA, the enrichment ratio came to 10.1.

In the case of QHDM, the enrichment ratio was determined as 19.5. Consider QHDG, for which the enrichment ratio came to 110. To THDI belongs at most 0.25; to QHRM, at most 0.25; to PHDG, at most 0.25.

As to QHDS, the enrichment ratio stood at 29.2. For THDG, the enrichment ratio is at most 0.25. On to QHGM, for which the enrichment ratio is at most 0.25.
